# Laboratory results reported in the supplement of paper PMC3545927.
# The list shows a part of the results. The hit rate among all sequences tested is not known here.
# B1: HC858 (peptide)
# chain: CAHSKKKCDEAGNASASA
# B2: HC2499 (peptide)
# chain: CASPPCSAHLAGNASASA
# B3: HC1989 (peptide)
# chain: CAYVCCSMSYAGNASASA
# B4: HC2037 (peptide)
# chain: CAVVSCSMSYAGNASASA
# B5: FS-1002 (peptide)
# chain: CAGPKDQKRSAGNASASA
# B6: FS-1387 (peptide)
# chain: CAPVPRQKRSAGNASASA
# B7: FS-557 (peptide)
# chain: CAPVPRQRRPAGNASASA
# B8: FS-620 (peptide)
# chain: CAPVFRQKRSAGNASASA
# B9: FS-561 (peptide)
# chain: CARVYRQKRSAGNASASA
# B10: HC2319 (peptide)
# chain: CAPVPCHRPSAGNASASA
# B11: FS-1213 (peptide)
# chain: CAIHRRTPRSAGNASASA
# B12: HC1925 (peptide)
# chain: CATTPCSGSLAGNASASA
# B13: HC20 (peptide)
# chain: CAMEEPSQHLAGNASASA
# B14: FS-540 (peptide)
# chain: CAIHHRQKRSAGNASASA
# B15: FS-762 (peptide)
# chain: CAELQRQKRSAGNASASA
# B16: HC613 (peptide)
# chain: CASLLKVPYFAGNASASA
# B17: FS-837 (peptide)
# chain: CAPARRNRRAAGNASASA
# B18: HC1610 (peptide)
# chain: CAPGEINRVAAGNASASA
# B19: FS-1987 (peptide)
# chain: CAPARRSVLAAGNASASA
# B20: FS-147 (peptide)
# chain: CAVASRNRRAAGNASASA
# B21: HC494 (peptide)
# chain: CALTTTQWQVAGNASASA
# B22: HC1593 (peptide)
# chain: CACEIYGACYAGNASASA
# B23: FS-1648 (peptide)
# chain: CAPISRPRRRAGNASASA
# B24: FS-815 (peptide)
# chain: CALAARPRRRAGNASASA
# B25: HC739 (peptide)
# chain: CAPISYLKGSAGNASASA
# B26: FS-436 (peptide)
# chain: CAGSPRPRRRAGNASASA
# B27: HC2189 (peptide)
# chain: CAEVYTSTWVAGNASASA
# B28: HC2457 (peptide)
# chain: CAESEVPCHRAGNASASA
# B29: HC1685 (peptide)
# chain: CAMLECSQHLAGNASASA
# B30: HC1102 (peptide)
# chain: CALPAILSPGAGNASASA
# B31: HC58 (peptide)
# chain: CATTPNSGSWAGNASASA
# B32: FS-1335 (peptide)
# chain: CAHFQRVKRGAGNASASA
# B33: FS-691 (peptide)
# chain: CAMLRRTKRGAGNASASA
# B34: FS-89 (peptide)
# chain: CASADLVVRGAGNASASA
# B35: FS-1354 (peptide)
# chain: CAKYGRVKRGAGNASASA
# B36: FS-1280 (peptide)
# chain: CASHLRVKRGAGNASASA
# B37: FS-364 (peptide)
# chain: CAMDARHKRGAGNASASA
# B38: HC1888 (peptide)
# chain: CATTPCSWSWAGNASASA
# B39: HC716 (peptide)
# chain: CAWPAPQGSRAGNASASA
# B40: HC263 (peptide)
# chain: CANDCPNSSIAGNASASA
# B41: FS-2727 (peptide)
# chain: CARNKREDRTAGNASASA
# B42: FS-1888 (peptide)
# chain: CAREKRKNRTAGNASASA
# B43: FS-1757 (peptide)
# chain: CARNKRESGKAGNASASA
# B44: FS-3119 (peptide)
# chain: CARVLRENGKAGNASASA
# B45: FS-2914 (peptide)
# chain: CAREKKVTRTAGNASASA
# Molecular target: furin, P09958
# Sequence (P09958 whole entry): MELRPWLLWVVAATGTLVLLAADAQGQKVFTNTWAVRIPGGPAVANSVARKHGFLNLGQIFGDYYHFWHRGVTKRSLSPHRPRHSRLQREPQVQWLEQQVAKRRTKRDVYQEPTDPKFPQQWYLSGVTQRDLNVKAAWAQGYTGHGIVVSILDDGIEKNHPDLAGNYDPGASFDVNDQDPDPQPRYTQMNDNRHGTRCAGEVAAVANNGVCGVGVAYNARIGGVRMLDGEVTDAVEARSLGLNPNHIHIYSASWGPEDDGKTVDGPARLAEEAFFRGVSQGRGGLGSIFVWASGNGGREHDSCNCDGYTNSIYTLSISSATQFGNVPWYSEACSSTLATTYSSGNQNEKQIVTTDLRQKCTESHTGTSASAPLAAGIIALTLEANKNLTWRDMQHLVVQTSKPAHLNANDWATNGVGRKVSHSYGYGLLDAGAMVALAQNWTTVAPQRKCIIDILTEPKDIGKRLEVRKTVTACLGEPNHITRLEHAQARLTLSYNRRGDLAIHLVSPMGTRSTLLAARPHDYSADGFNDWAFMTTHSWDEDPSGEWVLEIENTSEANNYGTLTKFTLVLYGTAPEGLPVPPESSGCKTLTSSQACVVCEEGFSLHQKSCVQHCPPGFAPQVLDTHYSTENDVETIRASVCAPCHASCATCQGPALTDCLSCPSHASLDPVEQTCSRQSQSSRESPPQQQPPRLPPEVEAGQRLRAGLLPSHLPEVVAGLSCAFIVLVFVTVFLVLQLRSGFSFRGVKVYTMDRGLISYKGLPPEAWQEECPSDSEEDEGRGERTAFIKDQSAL
# Experiment: furin cleavage Z-score vs untreated control; higher = more cleavage, active = 3.5 or more, inactive = 1 or less, 8 variable residues between constant flanks
# Summary of the method: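 Abundance of DNA freed from bead-bound 8-mer peptide–cDNA fusions by purified furin was measured as sequencing read counts after PCR adapter tagging. Cutting ran 7.5, 15 or 30 min in 0.01 ml of 50 mM HEPES pH 7.5 with CaCl2 and NaCl at 1:10 enzyme:substrate. The cleavage Z-score expresses these log counts against furin-free reactions after lowess adjustment and median absolute deviation scaling.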
Sequence,furin cleavage Z-score (7.5 min),furin cleavage Z-score (15 min),furin cleavage Z-score (30 min)
B1,0.938 (inactive),-0.00521 (inactive),-0.176 (inactive)
B2,1.04,-0.446 (inactive),0.95 (inactive)
B3,0.374 (inactive),-0.0389 (inactive),0.11 (inactive)
B4,0.59 (inactive),-1.65 (inactive),0.705 (inactive)
B5,0.96 (inactive),0.905 (inactive),0.353 (inactive)
B6,10.9 (active),10.8 (active),8.52 (active)
B7,1.31,0.43 (inactive),-0.0302 (inactive)
B8,14.1 (active),12.3 (active),9.55 (active)
B9,12.1 (active),12.4 (active),9.77 (active)
B10,0.318 (inactive),1.19,0.255 (inactive)
B11,10.3 (active),8.47 (active),7.15 (active)
B12,-0.297 (inactive),-1.38 (inactive),-1.27 (inactive)
B13,-0.193 (inactive),1.35,1.68
B14,12 (active),10.4 (active),9.65 (active)
B15,10.3 (active),11.5 (active),9.23 (active)
B16,-0.873 (inactive),0.367 (inactive),-0.906 (inactive)
B17,8.23 (active),9.65 (active),8.04 (active)
B18,0.342 (inactive),1.78,0.355 (inactive)
B19,-0.364 (inactive),-0.766 (inactive),-0.871 (inactive)
B20,13.1 (active),12.8 (active),9.83 (active)
B21,0.00411 (inactive),-0.467 (inactive),0.941 (inactive)
B22,-1.5 (inactive),-1.53 (inactive),-2.18 (inactive)
B23,7.6 (active),8.41 (active),6.07 (active)

Sequence,furin cleavage Z-score (7.5 min),furin cleavage Z-score (15 min),furin cleavage Z-score (30 min)
B24,4.52 (active),6.47 (active),5.7 (active)
B25,0.299 (inactive),-0.469 (inactive),-0.42 (inactive)
B26,7.08 (active),9.3 (active),7.64 (active)
B27,0.0489 (inactive),-1.01 (inactive),-0.826 (inactive)
B28,-0.0892 (inactive),0.0197 (inactive),0.878 (inactive)
B29,-0.00687 (inactive),-0.291 (inactive),-0.319 (inactive)
B30,-0.355 (inactive),-0.501 (inactive),-0.653 (inactive)
B31,-0.658 (inactive),-1.14 (inactive),-1.83 (inactive)
B32,7.42 (active),6.93 (active),6.76 (active)
B33,-0.133 (inactive),-0.069 (inactive),0.376 (inactive)
B34,0.299 (inactive),-0.542 (inactive),-0.0754 (inactive)
B35,0.448 (inactive),0.71 (inactive),0.194 (inactive)
B36,7.98 (active),7.64 (active),6.42 (active)
B37,6.41 (active),8.49 (active),7.7 (active)
B38,-2.26 (inactive),-1.57 (inactive),0.135 (inactive)
B39,1.18,-0.57 (inactive),0.187 (inactive)
B40,0.567 (inactive),0.0331 (inactive),-0.164 (inactive)
B41,11.9 (active),12.6 (active),8.05 (active)
B42,0.751 (inactive),1.62,-0.32 (inactive)
B43,8.44 (active),9.42 (active),7.75 (active)
B44,0.679 (inactive),-0.235 (inactive),0.807 (inactive)
B45,-1.91 (inactive),-0.133 (inactive),0.367 (inactive)
